In PubChem BioAssay AID2314 (National Center for Advancing Translational Sciences (NCATS), 2010):
Hit rate of the full screen: of about 300,000 compounds, about 37,000 (12%) were called active. What follows is part of a selection rich in actives, with near analogues and random picks from the rest. Values without a mark were called inactive. Cut-off read from the data, not from the text of the source: active = max response mostly above about 13% (no sharp cut-off); inactive = mostly below about 14%.

Assay: Cycloheximide Counterscreen for Small Molecule Inhibitors of Shiga Toxin; note: read at 38.3 µM for the half of the compounds with a filed dose; 0% is about no effect
Conditions: cell reporter, cycloheximide protein synthesis inhibition counterscreen; hits give high values

| Structure (SMILES) | max response |
| --- | --- |
| COc1cccc(CNc2nc3nc4c(c(=O)n3[nH]2)CCC4)c1 | -3.21% |
| O=C(c1cccc([N+](=O)[O-])c1)N1CCN(C(=O)c2ccco2)CC1 | -0.729% |
| O=C(Nc1ccc(Cl)cn1)c1ccc2c(c1)OCCO2 | 37.5% (active) |
| COc1ccc(NC(=O)C(CC(C)C)NC(=O)C2CCC(C)CC2)cc1 (stereo not drawn) | 6.1% |
| Cc1ccc(NS(=O)(=O)c2ccc3c(c2)oc(=O)n3C)c(C)c1 | 0.896% |
| O=C(Cc1nc2ccccc2[nH]c1=O)c1ccc(Cl)cc1 | 49.5% (active) |
| CCOC(=O)c1[nH]c2c(c1-c1ccccc1)C(=O)CC(c1ccc(Cl)cc1)C2 (stereo not drawn) | 5.07% |
| CCCOc1ccc(/C(O)=C2/C(=O)C(=O)N(CCN(C)C)C2c2ccc(OC)c(OC)c2)cc1 (stereo not drawn) | 5.75% |
| COC(=O)CN1C(=S)N(c2ccccc2)C(=O)C1CC(=O)Nc1ccc(Cl)cc1 (stereo not drawn) | -2.88% |
| COC(=O)c1c(C)oc(C)c1S(=O)(=O)NCc1ccc(Cl)cc1 | -1.57% |
| CON(C)S(=O)(=O)c1ccc2c(c1)NC(=O)C1CCCN21 (stereo not drawn) | -1.81% |
| O=C(COC(=O)c1ccco1)NCc1ccc(Cl)cc1 | 4.34% |
| COc1ccc(Br)cc1C(=O)Nc1cccc(C)c1C | -3.3% |
| O=C(CCCn1c(SCC(=O)c2ccc(F)cc2)nc2ccccc2c1=O)NCc1ccco1 | -0.158% |
| COC(=O)c1ccc(NCC(=O)c2ccccc2)cc1 | 29.7% (active) |
| COc1ccc2cc(CCl)c(Cl)nc2c1 | 27% (active) |
| N#CC(C#N)=Cc1cc(O)c(O)c([N+](=O)[O-])c1 | 37% (active) |
| O=C(CC(NC(=O)c1ccccc1)c1ccccc1)Nc1ccc(F)c(F)c1 (stereo not drawn) | 1.73% |
| COc1cc(OC)cc(C(=O)OCC(=O)Nc2sccc2C(N)=O)c1 | 16.2% (active) |
| Cc1oc(-c2ccccc2F)nc1CS(=O)CC(=O)NCCN1CCCCC1C (stereo not drawn) | -6.49% |
| Cc1cccc(C(=O)N2CCN(S(=O)(=O)N3CCCCC3)CC2)c1 | -2.15% |
| COc1ccc(C(=O)C[n+]2ccc(N)c(C)c2C)cc1 | -5.16% |
| COc1ccc(OC)c(CNC(=O)Cn2nc(C)c3c(C)n(-c4ccc(C)cc4)nc3c2=O)c1 | 2.16% |
| CN(CCC(=O)Nc1cc(S(=O)(=O)N(C)C)ccc1Cl)CC(=O)Nc1ccc(F)cc1 | -1.74% |

| Structure (SMILES) | max response |
| --- | --- |
| CCOc1cc(CN2CCN(C(=O)CC(C)C)CC2)ccc1OC | -2.09% |
| CCN(CC)S(=O)(=O)c1ccc(NC(=O)CN(c2cccc(F)c2)S(C)(=O)=O)cc1 | -1.18% |
| COc1ccc(/C=N/NC(=O)c2ccc(Cl)cc2)cc1COC(C)=O | 1.21% |
| Cc1cc(C)c(S(=O)(=O)c2cc(F)ccc2C)c(=O)[nH]1 | 2.04% |
| Cc1cc(-n2nc(C)cc2C)n2ncc(-c3ccccc3)c2n1 | 42.3% (active) |
| Cc1c(C(=O)N2CCN(c3ccc(F)cc3)CC2)oc2c1C(=O)CCC2 | -3.49% |
| Oc1ccc(-c2csc(Nc3cccnc3)n2)cc1 | 33.7% (active) |
| Cc1cc(C)nc(SCC(=O)c2ccc(Cl)cc2)n1 | 2.56% |
| COc1ccc(C(=O)Nc2c(N)nc(SCC(=O)Nc3ccc(C(C)=O)cc3)[nH]c2=O)cc1 | 0.562% |
| O=C(CNC(=O)[C@@H]1Cc2ccccc2CN1)NC1CCCCC1 | 1.46% |
| COc1ccc(C(=O)NC2CC(C)(C)NC(C)(C)C2)cc1OC | -1.7% |
| COc1ccc(/C=C2/C(=O)OCc3cc(OC)c(OC)cc32)c(OC)c1 | -1.45% |
| COC(=O)C1(C)NC(c2ccc(F)cc2)C2C(=O)N(c3ccccc3)C(=O)C21 (stereo not drawn) | -1.89% |
| COc1cc(NC(=S)NCCSc2ccc(C)cc2)cc(OC)c1 | 2.45% |
| N#C/C(=C(/O)Cc1cccc2ccccc12)c1nc2ccccc2s1 | -8.33% |
| CCCc1ccc(C(=O)[C@@H]2[C@@H](C(C)=O)N3c4ccc(F)cc4C=C[C@@H]3[C@@]23C(=O)Nc2ccccc23)cc1 | -1.55% |
| O=C(Cc1cccs1)N(CC1CCCO1)C1(C(=O)NC2CCCCC2)CCCCC1 (stereo not drawn) | -1.59% |
| CCC(C)c1ccccc1NC(=O)CN(C)CC(=O)Nc1ccccc1SC (stereo not drawn) | -13.3% |
| CCOC(=O)N1CCN(C(=O)C(C)NC(=O)c2ccco2)CC1 (stereo not drawn) | 1.53% |
| Cc1cc(-c2nnc(SCC(=O)Nc3ccc(S(N)(=O)=O)cc3)n2N)n[nH]1 | 1.41% |
| O=C(Nc1cccnc1)c1cccc(S(=O)(=O)N2CCCC2)c1 | 3.36% |
| CN(c1ccc(C(=O)NCCC2=CCCCC2)cc1)S(C)(=O)=O | 35.4% (active) |
| CCOc1ccc(C(C(=O)NC2CCCC2)N(C(=O)c2snc(C(N)=O)c2N)C2CCCC2)cc1 (stereo not drawn) | -3% |
| CCOC(=O)c1ccc(-n2c(CCC(=O)O)ccc2-c2ccccc2)cc1 | -3.35% |
